Assay outcomes (PubChem)
Rows were chosen to be rich in hits. Some 27% of all compounds tested hit in one or more screens of this group.
CYP2C9 inhib = inhibitors of human CYP2C9; P11712; CYP2C9 Supersomes, luciferin-H conversion, luminescence; inhibition, % at 5 µM; 96,000 compounds, 20% hits; AID 777;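 active means blocking of liver enzyme CYP2C9 beyond about 50% at 5 µM, limit read from the data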
Target sequence (P11712 whole entry, looked up): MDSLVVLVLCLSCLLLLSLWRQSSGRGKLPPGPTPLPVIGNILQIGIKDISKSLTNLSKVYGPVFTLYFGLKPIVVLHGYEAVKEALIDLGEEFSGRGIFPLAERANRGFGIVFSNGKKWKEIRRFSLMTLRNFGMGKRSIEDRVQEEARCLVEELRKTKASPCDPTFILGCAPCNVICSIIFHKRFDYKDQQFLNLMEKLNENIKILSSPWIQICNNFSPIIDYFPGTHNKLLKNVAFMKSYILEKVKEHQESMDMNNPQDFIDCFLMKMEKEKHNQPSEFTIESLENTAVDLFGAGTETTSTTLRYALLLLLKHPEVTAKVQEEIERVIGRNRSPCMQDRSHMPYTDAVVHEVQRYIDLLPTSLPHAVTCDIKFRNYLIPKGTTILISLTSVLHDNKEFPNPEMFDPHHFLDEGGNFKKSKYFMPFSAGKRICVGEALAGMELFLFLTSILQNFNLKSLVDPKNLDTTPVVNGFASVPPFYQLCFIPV
CYP2C19 inh = human CYP2C19 inhibition; 96,000 compounds, 21% hits; AID 778; CYP2C19 Supersomes, luciferin-H EGE luminescence, 30 min; inhibition, % at 5 µM; P33261;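 active means CYP2C19 inhibition above a set limit at 5 µM in the primary screen, cut at about 50% in these data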
CYP2C9 activ = increases human cytochrome P450 2C9 activity; 96,000 compounds, 1.4% hits; recombinant CYP2C9, luciferin-H conversion, luminescence; active compounds read high; factor 1 = untreated enzyme, 0 = blocked; activation factor at 5 µM; AID 1024;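 active means activation factor of 2 or more for CYP2C9 at a 5 µM dose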
sEH inh = inhibitors of human soluble epoxide hydrolase; recombinant human sEH enzymatic activity assay; inhibition, % at 2 µM; 91,000 compounds, 0.34% hits; AID 707; in the data active means inhibition above about 80%
CYP2C19 activ = cytochrome P450 2C19 (human) activation; P33261; recombinant CYP2C19, luciferin-H EGE luminescence; active compounds read high; 0 = fully inhibited enzyme, 1 = untreated enzyme; activation factor at 5 µM; 96,000 tested, under 10 active;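 active means activation factor of at least 2 at 5 µM in the primary screen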
sEH act = activators of human soluble epoxide hydrolase; purified human sEH enzymatic activity, activator screen; activation, % at 2 µM; P34913; 91,000 compounds, 0.04% hits; in the data active means activation above about 37%
Numbers stand for hits; 0 = inactive; - = not tested or not shown.

SMILES	CYP2C9 inhib	CYP2C19 inh	CYP2C9 activ	sEH inh	CYP2C19 activ	sEH act
CCOC(=O)c1[nH]c(C)c(C(=O)Nc2cc(OC)ccc2OC)c1C	0	0	2	0	0	0
CC(C)c1nnc(SCC(=O)N2CCOCC2)n1C	-	-	-	0	-	0
CCC(C)N1C(=O)CCC1C(=O)N1CCN(c2ccccc2F)CC1 (stereo unspecified)	0	0	0	0	0	0
COc1ccc(S(=O)(=O)N(CCc2ccccc2)CC(=O)O)cc1Cl	0	0	0	0	0	0
Cn1c(COc2ccccc2)nnc1SCCC(=O)Nc1ccccc1	88	74	0	-	0	-
CCCN1C(=O)/C(=C/c2cc(C)n(C)c2C)SC1=Nc1ccc(OC)cc1	0	0	0	0	0	0
Cc1ccc2c(c1)N(CC(=O)N1CCc3ccccc3C1)C(=O)CO2	0	84	0	0	0	0
Cc1ccc(NC(=O)COC(=O)C2CCC(=O)N2)c(S(=O)(=O)N2CCOCC2)c1 (stereo unspecified)	0	0	0	0	0	0
CCOC(=O)c1c(C)[nH]c(C(=O)OCc2c(C)noc2C)c1C	79.5	50.3	0	0	0	0
CCn1c(SCC(=O)Nc2cccc(NC(=O)c3cccs3)c2)nnc1-c1ccncc1	72.1	0	0	0	0	0
COc1ccccc1C(=O)Nc1cccc(SC)c1	-	-	-	0	-	0
COc1ccc(N(CC(=O)NC2CCCC2)S(=O)(=O)c2c(C)[nH]c(=O)[nH]c2=O)cc1	0	0	0	0	0	0
Cc1ccccc1Cc1c(C)nc2nc(SCC(=O)NCc3ccco3)nn2c1C	66.1	0	0	0	0	0
CC1=NC(C(F)(F)F)(C(F)(F)F)C(C#N)=C(C)N1	0	68.7	0	0	0	0
CN(C)S(=O)(=O)c1ccc(-c2csnn2)s1	0	0	0	0	0	0
CCOC(=O)N1CCN(C(=O)c2ccccc2NC(=O)COc2ccccc2C)CC1	56	65	0	0	0	0
Cc1cccc(Cn2c(=O)n(-c3ccc(CC(=O)NCc4ccco4)cc3)c(=O)c3sccc32)c1	0	0	0	0	0	0
COc1ccc(NC(=O)c2c(OC)cccc2OC)c(OC)c1	0	0	0	0	0	0
N#Cc1nc(-c2ccc(OCc3ccccc3)cc2)oc1N1CCOCC1	0	0	0	0	0	0
O=C(CC(c1ccccc1)c1ccccc1O)NCc1ccco1 (stereo unspecified)	51	0	0	0	0	0
Cc1cc(/C=N/n2cnnc2)c(C)n1-c1ccccc1	73	100	0	0	0	0
CNC(=S)N(Cc1ccc2c(c1)OCO2)C1CC(=O)N(c2ccc(F)cc2)C1=O (stereo unspecified)	75.5	91.5	0	0	0	0
Cc1ccccc1-c1nc2cc(N)ccc2o1	0	0	0	-	0	-
O=C(COc1ccccc1Cl)N1CCN(c2ncccn2)CC1	0	92	0	0	0	0
COc1cccc(NC(=O)CSc2nnc(Cc3cccs3)n2-c2ccc(C)cc2)c1	65.4	0	0	0	0	0
SMILES	CYP2C9 inhib	CYP2C19 inh	CYP2C9 activ	sEH inh	CYP2C19 activ	sEH act
COc1cc(O)oc1C=Nc1ccc(C(F)(F)F)cc1	0	0	0	0	0	0
CC(C)NC(=O)COc1ccc(/C=N/NS(=O)(=O)c2ccccc2)cc1	0	0	0	0	0	0
CC(SCC(=O)Nc1ccc(S(=O)(=O)N2CCCCC2)cc1)C(=O)O (stereo unspecified)	56	0	0	0	0	0
CCN(CC)S(=O)(=O)c1cccc(C(=O)Nc2nc3cc4c(cc3s2)OCCO4)c1	67	0	0	-	0	-
CN(CC(=O)O/N=C(\N)c1cccc([N+](=O)[O-])c1)S(=O)(=O)c1ccccc1	0	59	0	0	0	0
COc1ccccc1N1CCN(C(=O)c2ccc(C(C)(C)C)cc2)CC1	90.9	75.2	0	0	0	0
Cc1ccc(S(=O)(=O)C(C#N)c2nc3ccccc3nc2N2CCN(C)CC2)cc1C (stereo unspecified)	75	0	0	0	0	0
O=C(CSc1nc2ccccc2c(=O)n1NC(=O)Cc1ccccc1)NCc1ccccc1Cl	93.6	90.0	0	0	0	0
O=C(c1ccco1)N1CCCC(c2ccccc2)C1 (stereo unspecified)	0	0	0	0	0	0
